From PubChem BioAssay (NCATS)
Inconclusive results are not listed. Active and inactive are the calls of the source. Calls follow the shape of the dose curve; as a rule, active = well fitted cell-killing curve with a large enough effect; inconclusive = small, poorly fitted or top-dose-only effect, or effect the other way; inactive = flat fitted curve, though single readings scatter.

Assays:
Assay in all cases: Primary qHTS to identify gynecologic anti-cancer compounds using libraries of approved drugs and bioactive compounds (AID 1345084); also: nearly all actives have a fitted effect of over 55% in size
Conditions in all cases: Gynecologic cancer cell panel viability, ATPlite luminescence, 48 h; series mostly up to 57.5 µM
OV90 = test system: OV90
How it was run: (§1)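 Luminescence from the ATPlite ATP-monitoring reagent indicates viable cell number; lower signal means cytotoxicity. Cells received compound 16 h after seeding and were exposed for 48 h across five concentrations.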

PA-1 = test system: PA-1
How it was run: as §1

SKOV3 = test system: SKOV3
How it was run: as §1

Tov-21-G = test system: Tov-21-G
How it was run: as §1

Tov112D = test system: Tov112D
How it was run: as §1
% is scaled to controls: 0 for no effect and ±100 for the full control effect.

COC(=O)C1(O)C(OC(C)=O)CCC2C3(CC(c4ccoc4)OC3=O)C(C)=CCC21C(=O)OC (stereo not given)
inactive: Potency (OV90) | Potency (PA-1) | Potency (SKOV3) | Potency (Tov-21-G) | Potency (Tov112D)

CN[C@H](CNC(=O)N1CCC[C@@H]([C@@H](OCCNC(=O)OC)c2cccc(Cl)c2)C1)C[C@H]1CCCOC1
inactive: Potency (OV90) | Potency (PA-1) | Potency (SKOV3) | Potency (Tov-21-G) | Potency (Tov112D)

Cc1c(F)cc(C(=O)NC2CC2)cc1-c1ccc(C(=O)NCC(C)(C)C)cn1
inactive: Potency (OV90) | Potency (PA-1) | Potency (SKOV3) | Potency (Tov-21-G) | Potency (Tov112D)

CC1=C2CC(=O)C(C)CC/C=C(\C)CC2(O)OC1=O (stereo not given)
inactive: Potency (OV90) | Potency (PA-1) | Potency (SKOV3) | Potency (Tov-21-G) | Potency (Tov112D)

O=C(/C=C/c1ccc(O)cc1)OC[C@H]1O[C@@H](O/C(=C\c2ccccc2)C(=O)O)[C@H](O)[C@@H](O)[C@@H]1O
inactive: Potency (OV90) | Potency (PA-1) | Potency (SKOV3) | Potency (Tov-21-G) | Potency (Tov112D)

CNC(=O)c1ccc2c(c1)CCO[C@H]2CCN1CCN(c2ccc(C(N)=O)cc2)CC1
inactive: Potency (OV90) | Potency (PA-1) | Potency (SKOV3) | Potency (Tov-21-G) | Potency (Tov112D)

CC1CC2OCC3(O)CCC(O)C(C14CC(c1ccoc1)OC4=O)C23CO (stereo not given)
inactive: Potency (OV90) | Potency (PA-1) | Potency (SKOV3) | Potency (Tov-21-G) | Potency (Tov112D)

CC1(C)C2CCC1(C)C(OC(=O)C(O)(CC(=O)O)CC(=O)O)C2 (stereo not given)
inactive: Potency (OV90) | Potency (PA-1) | Potency (SKOV3) | Potency (Tov-21-G) | Potency (Tov112D)

CC1(C)OC(=O)C=C[C@@]2(C)C1CC(=O)[C@]1(C)C2CC[C@@]2(C)[C@H](c3ccoc3)OC(=O)[C@H]3O[C@]321 (stereo not given in full)
inactive: Potency (OV90) | Potency (PA-1) | Potency (SKOV3) | Potency (Tov-21-G) | Potency (Tov112D)

CC(C)c1c(NC(=O)Nc2ccc(Cl)cc2)c(=O)n(-c2ccccc2)n1C
inactive: Potency (OV90) | Potency (PA-1) | Potency (SKOV3) | Potency (Tov-21-G) | Potency (Tov112D)

NC(Cc1c[nH]c2ccc(O)cc12)C(=O)O (stereo not given)
inactive: Potency (OV90) | Potency (PA-1) | Potency (SKOV3) | Potency (Tov-21-G) | Potency (Tov112D)

COc1cc(/C=C/C(=O)O[C@@H]2C[C@@](O)(C(=O)O)C[C@@H](O)[C@@H]2O)ccc1O
inactive: Potency (OV90) | Potency (PA-1) | Potency (SKOV3) | Potency (Tov-21-G) | Potency (Tov112D)

CC(=O)OC(C)C(C)(O)C(=O)O[C@@H]1CC[C@]2(C)CC(=O)C(=C(C)C)C[C@H]2[C@]1(C)OC(C)=O (stereo not given in full)
inactive: Potency (OV90) | Potency (PA-1) | Potency (SKOV3) | Potency (Tov-21-G) | Potency (Tov112D)

On1ncc(C2CCNCC2)c1-c1cccc(-c2ccccc2)c1
inactive: Potency (OV90) | Potency (PA-1) | Potency (SKOV3) | Potency (Tov-21-G) | Potency (Tov112D)

NC(=O)[C@H](Cc1ccccc1)NC(=O)[C@H](CCCN=C(N)N)NC(=O)C12CC3CC(CC(C3)C1)C2
inactive: activity change, negative = cytotoxicity (OV90) -0.378% [at 11.6 µM] | activity change, negative = cytotoxicity (PA-1) 5.55% [at 11.6 µM] | activity change, negative = cytotoxicity (SKOV3) 6.06% [at 11.6 µM] | activity change, negative = cytotoxicity (Tov-21-G) 4.32% [at 11.6 µM] | activity change, negative = cytotoxicity (Tov112D) -1.65% [at 11.6 µM]

COc1ccc(Oc2c(Cl)cnn(C3c4ccccc4-c4ccccc43)c2=O)cc1
inactive: Potency (OV90) | Potency (PA-1) | Potency (SKOV3) | Potency (Tov-21-G) | Potency (Tov112D)

Oc1ccc2c(-c3c(-c4ccccn4)nn4c3CCC4)ccnc2c1
inactive: Potency (OV90) | Potency (PA-1) | Potency (SKOV3) | Potency (Tov-21-G) | Potency (Tov112D)

COc1cc(CO)ccc1O[C@@H]1O[C@H](CO)[C@@H](O)[C@H](O)[C@H]1O
inactive: Potency (OV90) | Potency (PA-1) | Potency (SKOV3) | Potency (Tov-21-G) | Potency (Tov112D)

COC(=O)C1=COC(OC2OC(CO)C(O)C(O)C2O)C2C(COC(=O)/C=C/c3ccc(O)c(O)c3)C(O)C(O)C12 (stereo not given)
inactive: Potency (OV90) | Potency (PA-1) | Potency (SKOV3) | Potency (Tov-21-G) | Potency (Tov112D)

COc1ccccc1CN[C@H]1CCCN[C@H]1c1ccccc1
inactive: Potency (OV90) | Potency (PA-1) | Potency (SKOV3) | Potency (Tov-21-G) | Potency (Tov112D)

CCOC(=O)C1=C(N)Oc2ccc(Cl)cc2C1C(C#N)C(=O)OCC (stereo not given)
inactive: Potency (OV90) | Potency (PA-1) | Potency (SKOV3) | Potency (Tov-21-G) | Potency (Tov112D)

C[C@H]1[C@H](C)CC[C@]2(C(=O)O)CC[C@]3(C)C(=CCC4[C@@]5(C)C[C@@H](O)[C@H](O)C(C)(C)C5CC[C@]43C)[C@H]12 (stereo not given in full)
inactive: Potency (OV90) | Potency (PA-1) | Potency (SKOV3) | Potency (Tov-21-G) | Potency (Tov112D)

C=C1CC[C@@H]2[C@@](C)(CO[C@@H]3O[C@H](CO)[C@@H](O)[C@H](O)[C@H]3O)[C@H](O)CC[C@@]2(C)[C@@H]1CC/C(C)=C/CO[C@@H]1O[C@H](CO)[C@@H](O)[C@H](O)[C@H]1O
inactive: Potency (OV90) | Potency (PA-1) | Potency (SKOV3) | Potency (Tov-21-G) | Potency (Tov112D)

Cc1cc(CNC(=O)c2cc(C(=O)NCc3ccc(F)c(C)c3)ncn2)ccc1F
inactive: Potency (OV90) | Potency (PA-1) | Potency (SKOV3) | Potency (Tov-21-G) | Potency (Tov112D)

CCCNCCOc1ccc(NC(=O)c2c[nH]c3c2C(=O)CCC3)cc1F
inactive: Potency (OV90) | Potency (PA-1) | Potency (SKOV3) | Potency (Tov-21-G) | Potency (Tov112D)

C/C=C1/[C@H](O[C@@H]2O[C@H](CO)[C@@H](O)[C@H](O)[C@H]2O)OC=C(C(=O)OC)[C@H]1CC(=O)OCCc1ccc(OC(=O)C[C@@H]2C(C(=O)OC)=CO[C@@H](O[C@@H]3O[C@H](CO)[C@@H](O)[C@H](O)[C@H]3O)/C2=C/C)cc1
inactive: activity change, negative = cytotoxicity (OV90) 7.47% [at 11.6 µM] | activity change, negative = cytotoxicity (PA-1) 1.32% [at 11.6 µM] | activity change, negative = cytotoxicity (SKOV3) 0% [at 11.6 µM] | activity change, negative = cytotoxicity (Tov-21-G) 4.28% [at 11.6 µM] | activity change, negative = cytotoxicity (Tov112D) 11.9% [at 11.6 µM]
